According to PubChem BioAssay:

Test: small molecules captured by biotinylated probe aFST – biochemical, small-molecule microarray, fluorescence 635/667, stem cell growth factor project, primary screen (AID 1086);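 also: score merges 667 nm fluorescence with signal-to-noise of each printed compound spot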
Settings: higher = more signal

Question: Which composite z-score does the source give for `COc1ccc(O[C@H]2C=C[C@@H](C#Cc3ccccc3)O[C@@H]2CO)cc1` here?
Answer: 0.137

Question: For `CC(C)CON=C1[C@H]2CCn3c(=O)n(C)c(=O)n3[C@H]2[C@H](O)[C@@H]2O[C@H]12`, which composite z-score is on record?
Answer: -0.0694

Question: For `COC(=O)[C@@H]1CC[C@H](C)[C@@H](c2ccc(Br)cc2)N1C[C@@H](O)CN=[N+]=[N-]`, which composite z-score is on record?
Answer: -0.139

Question: For `COC(=O)[C@H](C)NC(=O)CCC1CC(OC(=O)NCCc2ccc(F)cc2)CC2(CCCC(COC(=O)NCc3ccccc3)O2)O1` (some centres undefined), which composite z-score is on record?
Answer: 0.65

Question: With `O=C1C[C@H](c2ccccc2)[C@H](c2ccc(Br)cc2)O1` as the compound, how does the composite z-score read?
Answer: 0.133

Question: Which composite z-score does the source give for `COc1ccc(O[C@H]2C=C[C@@H](c3ccccc3)O[C@@H]2COC(=O)CCC(C)=NOC[C@@H](O)COCc2ccco2)cc1` here?
Answer: -2.3

Question: With `O=C1[C@H]2[C@H]3[C@H](O)[C@H](O)CC(=NOCc4ccccc4)[C@@H]3CC[C@H]2C(=O)N1c1cccc(Oc2ccccc2)c1` as the compound, how does the composite z-score read?
Answer: 0.529

Question: Which composite z-score does the source give for `O=C1[C@H]2[C@H]3[C@H](O)[C@H](O)CC(=NOC[C@@H](O)COCc4ccco4)[C@@H]3CC[C@H]2C(=O)N1Cc1ccc2c(c1)OCO2` here?
Answer: -0.0769

Question: With `CCOC(=O)[C@H](CC(C)C)NC(=O)CCC1CC(OC(=O)NCc2ccc3c(c2)OCO3)CC2(CCCC(COC(=O)NCc3ccccc3)O2)O1` (some centres undefined) as the compound, how does the composite z-score read?
Answer: 0.986

Question: With `O=C1C2=CC[C@H]3C(=O)N(C4CCCCC4)C(=O)[C@H]3[C@H]2[C@H](O)[C@@H]2O[C@H]12` as the compound, how does the composite z-score read?
Answer: -0.5

Question: With `C=CCOCC1CN2[C@@H](CC[C@@H](C)[C@@H]2c2ccc(Br)cc2)C(=O)O1` (some centres undefined) as the compound, how does the composite z-score read?
Answer: -0.546

Question: With `CCOC(=O)[C@H](Cc1ccccc1)NC(=O)CCC1CC(OC(=O)NCc2ccc3c(c2)OCO3)CC2(CCCC(COC(=O)NCCOc3ccccc3)O2)O1` (some centres undefined) as the compound, how does the composite z-score read?
Answer: 0.672

Question: Which composite z-score does the source give for `CCN1C(=O)[C@H]2[C@H]3[C@H](O)[C@H](O)CC(=NO[C@@H](C)c4cc(-c5c(C)cc(C)cc5C)no4)[C@@H]3CC[C@H]2C1=O` here?
Answer: 0.544

Question: With `O=C(NN=C1C[C@@H](O)[C@@H](O)[C@@H]2[C@@H]3C(=O)N(c4ccc(F)cc4F)C(=O)[C@@H]3CC[C@H]12)OCc1ccccc1` as the compound, how does the composite z-score read?
Answer: 0.991

Question: Which composite z-score does the source give for `CC#CCOCCC=C1c2ccccc2[C@@H](OC)[C@@H]1C` here?
Answer: 0.359

Question: For `CC(CCC(=O)OC[C@H]1O[C@H](C#Cc2ccccc2)C=C[C@@H]1Oc1ccc(C)cc1)=NO[C@H](C)c1cn([C@@H]2COC[C@H]2O)nn1`, which composite z-score is on record?
Answer: -0.0115

Question: For `COC(=O)[C@@H]1CC[C@H](C)[C@@H](c2ccc(C)cc2)N1C(=O)c1ccc(C=NOC[C@H]2O[C@H](c3ccccc3)C=C[C@@H]2Oc2ccc(OC)cc2)cc1`, which composite z-score is on record?
Answer: 0.044

Question: Which composite z-score does the source give for `CC(=O)OC[C@H]1O[C@@H](ON=C2[C@H]3CCn4c(=O)n(-c5ccccc5)c(=O)n4[C@H]3[C@H](O)[C@@H]3O[C@H]23)[C@H](OC(C)=O)[C@@H](OC(C)=O)[C@@H]1OC(C)=O` here?
Answer: 0.259

Test: binders of probe aHhip on microarray, primary screen, stem cell growth factor project, biochemical, small-molecule microarray, fluorescence 635/667 (AID 1087);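 also: score merges spot fluorescence at 667nm with spot signal to noise ratio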
Settings: higher = more signal

Question: With `COc1ccc(COC(=O)NN=C2C[C@@H](O)[C@@H](O)[C@@H]3[C@@H]4C(=O)N(C[C@@H]5CCCO5)C(=O)[C@@H]4CC[C@H]23)cc1` as the compound, how does the composite z-score read?
Answer: 0.0106

Question: With `CCOC(=O)[C@H](Cc1ccccc1)NC(=O)CCC1CC(OC(=O)NCCc2ccc(F)cc2)CC2(CCCC(COC(=O)NCCC(C)C)O2)O1` (some centres undefined) as the compound, how does the composite z-score read?
Answer: -0.201

Question: For `COC(=O)CC=C[C@@H](C)[C@@H](C=NOC[C@@H](O)[C@H]1O[C@@H]2OC(C)(C)O[C@@H]2[C@H]1O)OC`, which composite z-score is on record?
Answer: 0.221

Question: Which composite z-score does the source give for `C[C@]12CCC3c4ccc(OCC5CO5)cc4CCC3C1CC[C@@H]2O` (some centres undefined) here?
Answer: -0.0994

Question: With `CCOC(=O)CCN1C(=O)[C@H]2[C@H]3[C@H](O)[C@H](O)CC(=NO[C@@H]4O[C@H](CO)[C@@H](O)[C@H](O)[C@H]4O)[C@@H]3CC[C@H]2C1=O` as the compound, how does the composite z-score read?
Answer: -0.0296

Question: Which composite z-score does the source give for `CC(CCN1CCCCc2nc(C)c(C)cc21)=NO[C@H](C)c1cn([C@@H]2COC[C@H]2O)nn1` here?
Answer: -0.0772

Question: For `COc1ccc(COC(=O)NN=C2C[C@@H](O)[C@@H](O)[C@@H]3[C@@H]4C(=O)N(c5cccc(Oc6ccccc6)c5)C(=O)[C@@H]4CC[C@H]23)cc1`, which composite z-score is on record?
Answer: -0.0994

Question: Which composite z-score does the source give for `CC=CC1=C(CO)[C@H](O)[C@H]2O[C@H]2[C@@H]1O` here?
Answer: 0.154

Question: For `CC1(C)O[C@H]2OC([C@H](O)CON3C(=O)c4ccccc4C3=O)[C@H](O)[C@H]2O1` (some centres undefined), which composite z-score is on record?
Answer: -0.374

Question: Which composite z-score does the source give for `CCOC(=O)NN=C1C[C@@H](O)[C@@H](O)[C@@H]2[C@@H]3C(=O)N(CC)C(=O)[C@@H]3CC[C@H]12` here?
Answer: -0.153

Question: Which composite z-score does the source give for `CC(=O)OC[C@H]1O[C@@H](ON=C(C)CCC(=O)OC[C@H]2O[C@H](C#Cc3ccccc3)C=C[C@@H]2Oc2ccc(C)cc2)[C@H](OC(C)=O)[C@@H](OC(C)=O)[C@@H]1OC(C)=O` here?
Answer: -0.0994

Question: Which composite z-score does the source give for `Cc1cc2c(nc1C)CCCCN2CC(O)CN1CCCc2nc(-c3ccc(Br)cc3)ccc21` (centres undefined) here?
Answer: -0.146

Question: Which composite z-score does the source give for `CCOC(=O)CCN1C(=O)[C@H]2[C@H]3[C@H](O)[C@H](O)CC(=NOCC=C(C)CCC=C(C)C)[C@@H]3CC[C@H]2C1=O` here?
Answer: 0.0515

Question: With `CC(=O)OC[C@H]1O[C@@H](ON=C(C)CCN2CCCCc3nc(C)c(C)cc32)[C@H](OC(C)=O)[C@@H](OC(C)=O)[C@@H]1OC(C)=O` as the compound, how does the composite z-score read?
Answer: 0.0881

Question: With `CC(=O)OC[C@H]1O[C@H](CCON=C(C)C)C=C[C@@H]1OC(C)=O` as the compound, how does the composite z-score read?
Answer: -0.0645

Question: With `CCCNC(=O)OC[C@H]1O[C@H](CCON=C[C@@H](NS(=O)(=O)c2ccc(C)cc2)[C@H](C)C=CCC(=O)OC)C=C[C@@H]1Oc1ccc(OC)cc1` as the compound, how does the composite z-score read?
Answer: -0.0994

Question: Which composite z-score does the source give for `CCCC[C@H]1CN2[C@@H](CC[C@@H](C)[C@@H]2c2ccc(Br)cc2)C(=O)O1` here?
Answer: 0.0722

Question: Which composite z-score does the source give for `CCC1=NOC(CCC2CC(OC(=O)NCc3cccc4c3OCO4)CC3(CCCC(COC(=O)NCCc4ccc(Cl)cc4)O3)O2)C1` (centres undefined) here?
Answer: -0.0994

Question: For `COc1ccc(O[C@H]2C=C[C@@H](C#Cc3ccccc3)O[C@@H]2CO)cc1`, which composite z-score is on record?
Answer: -0.236

Question: For `CC(C)CON=C1[C@H]2CCn3c(=O)n(C)c(=O)n3[C@H]2[C@H](O)[C@@H]2O[C@H]12`, which composite z-score is on record?
Answer: 0.0505

Question: Which composite z-score does the source give for `COC(=O)[C@@H]1CC[C@H](C)[C@@H](c2ccc(Br)cc2)N1C[C@@H](O)CN=[N+]=[N-]` here?
Answer: 0.0881

Question: With `COC(=O)[C@H](C)NC(=O)CCC1CC(OC(=O)NCCc2ccc(F)cc2)CC2(CCCC(COC(=O)NCc3ccccc3)O2)O1` (some centres undefined) as the compound, how does the composite z-score read?
Answer: -0.305

Question: With `O=C1C[C@H](c2ccccc2)[C@H](c2ccc(Br)cc2)O1` as the compound, how does the composite z-score read?
Answer: -0.0994

Question: Which composite z-score does the source give for `COc1ccc(O[C@H]2C=C[C@@H](c3ccccc3)O[C@@H]2COC(=O)CCC(C)=NOC[C@@H](O)COCc2ccco2)cc1` here?
Answer: -0.115

Question: For `O=C1[C@H]2[C@H]3[C@H](O)[C@H](O)CC(=NOCc4ccccc4)[C@@H]3CC[C@H]2C(=O)N1c1cccc(Oc2ccccc2)c1`, which composite z-score is on record?
Answer: 0.141

Question: Which composite z-score does the source give for `O=C1[C@H]2[C@H]3[C@H](O)[C@H](O)CC(=NOC[C@@H](O)COCc4ccco4)[C@@H]3CC[C@H]2C(=O)N1Cc1ccc2c(c1)OCO2` here?
Answer: 0.2

Question: Which composite z-score does the source give for `CCOC(=O)[C@H](CC(C)C)NC(=O)CCC1CC(OC(=O)NCc2ccc3c(c2)OCO3)CC2(CCCC(COC(=O)NCc3ccccc3)O2)O1` (some centres undefined) here?
Answer: -0.0994

Question: With `O=C1C2=CC[C@H]3C(=O)N(C4CCCCC4)C(=O)[C@H]3[C@H]2[C@H](O)[C@@H]2O[C@H]12` as the compound, how does the composite z-score read?
Answer: -0.164

Question: For `C=CCOCC1CN2[C@@H](CC[C@@H](C)[C@@H]2c2ccc(Br)cc2)C(=O)O1` (some centres undefined), which composite z-score is on record?
Answer: -0.0994

Question: Which composite z-score does the source give for `CCOC(=O)[C@H](Cc1ccccc1)NC(=O)CCC1CC(OC(=O)NCc2ccc3c(c2)OCO3)CC2(CCCC(COC(=O)NCCOc3ccccc3)O2)O1` (some centres undefined) here?
Answer: -0.0994

Question: Which composite z-score does the source give for `CCN1C(=O)[C@H]2[C@H]3[C@H](O)[C@H](O)CC(=NO[C@@H](C)c4cc(-c5c(C)cc(C)cc5C)no4)[C@@H]3CC[C@H]2C1=O` here?
Answer: -0.225

Question: For `O=C(NN=C1C[C@@H](O)[C@@H](O)[C@@H]2[C@@H]3C(=O)N(c4ccc(F)cc4F)C(=O)[C@@H]3CC[C@H]12)OCc1ccccc1`, which composite z-score is on record?
Answer: 0.0854

Question: Which composite z-score does the source give for `CC#CCOCCC=C1c2ccccc2[C@@H](OC)[C@@H]1C` here?
Answer: 0.154

Question: For `CC(CCC(=O)OC[C@H]1O[C@H](C#Cc2ccccc2)C=C[C@@H]1Oc1ccc(C)cc1)=NO[C@H](C)c1cn([C@@H]2COC[C@H]2O)nn1`, which composite z-score is on record?
Answer: -0.134

Question: For `COC(=O)[C@@H]1CC[C@H](C)[C@@H](c2ccc(C)cc2)N1C(=O)c1ccc(C=NOC[C@H]2O[C@H](c3ccccc3)C=C[C@@H]2Oc2ccc(OC)cc2)cc1`, which composite z-score is on record?
Answer: -0.191

Question: With `CC(=O)OC[C@H]1O[C@@H](ON=C2[C@H]3CCn4c(=O)n(-c5ccccc5)c(=O)n4[C@H]3[C@H](O)[C@@H]3O[C@H]23)[C@H](OC(C)=O)[C@@H](OC(C)=O)[C@@H]1OC(C)=O` as the compound, how does the composite z-score read?
Answer: -0.0024
